Screening results deposited in PubChem by National Center for Advancing Translational Sciences (NCATS).
MCF10A rereplic = induces DNA re-replication in MCF 10a normal breast cells; MCF 10A DNA re-replication, Hoechst nuclear intensity, 48 h; Potency, µM (titrated, usually from 46.1 µM), without a hit: at the top dose activity, positive = re-replication, most hits filed as activators; hit rate 2.9% among 350,000; further: % of control where 0% means no effect; nearly all actives have a fitted effect of over 50% in size
HT1080-NT tox = kills 2HG-producing HT-1080-NT fibrosarcoma cells; AID 686970; HT-1080-NT fibrosarcoma viability, CellTiter-Glo ATP luminescence, 48 h; Potency, µM (top dose mostly 46.1 µM), for the others: top-dose activity, negative = less viability, most hits filed as cytotoxic; hit rate 1.6% among 360,000;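 further: NT is the 2HG producing partner of a matched IDH1 knockdown line; 0% = DMSO-treated cells and -100% = media-only wells without cells; nearly all actives have a fitted effect of over 55% in size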
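Compounds were tested in concentration-response format on HT-1080-NT cells for 48 hours at 37 degrees C. Cell viability came from CellTiter-Glo luminescence; curves were classified by r2, response magnitude and activity.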
SW480 rerep = induces DNA re-replication in SW480 colon adenocarcinoma cells. SW480 DNA re-replication, Hoechst DNA content imaging, 48 h. Potency, µM (series often up to 46.1 µM), for inactives: top-dose re-replication activation, usual class: activators. hit rate 1.8% among 340,000; further: % of control where 0% means no effect; nearly all actives have a fitted effect of over 55% in size
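Treated cells incubate 48 hr (37 C, 5% CO2), are stained 40 min with Hoechst, and nuclear fluorescence is enumerated; a rise in nuclei with high DNA signal marks re-replication.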
KB-V1 cytotox = kills drug-selected multidrug resistant KB-V1 cells | KB-V1 MDR cells viability, CellTiter-Glo, 72 h | Potency, µM (titrated, usually from 46.1 µM), actives largely listed as cytotoxic | hit rate 3.4% among 400,000 | AID 1347076; further: on the % scale 0 is the no-effect control and ±100 the full control effect; nearly all actives have a fitted effect of over 60% in size
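KB-V1, DMEM (no phenol red) + 10% FBS; cpd pin-transferred, titration series; 72 h, 37 degrees C; CellTiter-Glo, luminescence. Data normalized, curve-fit.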
KB-3-1 tox = KB-3-1 parental cell cytotoxicity. AID 1347075. Potency, µM (series often up to 46.1 µM), most hits filed as cytotoxic. KB-3-1 viability, CellTiter-Glo ATP luminescence, 72 h. hit rate 1.4% among 400,000; further: on the % scale 0 is the no-effect control and ±100 the full control effect; nearly all actives have a fitted effect of over 60% in size
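KB-3-1 parental drug-naive adenocarcinoma cells in DMEM/10% FBS, incubated 72 h at 37 C with pin-transferred compounds across a concentration series. Viability by CellTiter-Glo luminescence; concentration-response curves fitted after normalization.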
HT1080 IDH1KD tx = toxicity to HT-1080 IDH1 knockdown cells (counter line) | HT-1080 IDH1 knockdown viability, ATP luminescence, 48 h | Potency, µM (titrated, usually from 46.1 µM), for the others: at the highest dose activity, negative = toxicity, most hits filed as cytotoxic | hit rate 2% among 360,000 | AID 686971;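 further: 0% = DMSO wells and -100% = cell-free medium wells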
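Cytotoxicity counter-line: IDH1KD HT-1080, 48 h, CellTiter-Glo. Curves classed by r2, magnitude and activity.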
* marks the source's active call; other numbers are inactive results. In the library only some 7.9% were active in any assay of this set; here they are far more common. The call rests on the fitted dose curve; in most records, active means well fitted curve in the direction sought with a large enough effect; inconclusive means small, poorly fitted or top-dose-only effect, or another doubt; inactive means no such curve, though single readings can be large; an effect the other way counts as inactive or inconclusive. Potency means the concentration at half of the fitted maximal effect.

O=S1(=O)N=C(Nc2ccc(N3CCOCC3)cc2)c2ccccc21 was read as MCF10A rereplic -1%, HT1080-NT tox 7%, SW480 rerep -9%, KB-V1 cytotox inactive, KB-3-1 tox inactive and HT1080 IDH1KD tx 12%.
`O=C(CCc1ccccc1)NC(c1cccs1)c1cc(Cl)c2cccnc2c1O` (centres undefined) gave MCF10A rereplic inconclusive, HT1080-NT tox inconclusive, SW480 rerep inconclusive, KB-V1 cytotox 2.1µM*, KB-3-1 tox inconclusive and HT1080 IDH1KD tx inconclusive.
`CCOC(=O)C1NN=C(C(=O)c2ccccc2)C1c1ccc(Cl)cc1` (centres undefined) gave MCF10A rereplic 8%, HT1080-NT tox 21%, SW480 rerep -9%, KB-V1 cytotox inactive, KB-3-1 tox inactive and HT1080 IDH1KD tx 0%.
COc1ccc(C(C(=O)NC2CCCC2)N(C(=O)c2snc(-c3ccc(F)cc3)c2N)c2ccccc2)cc1 (centres undefined) was read as MCF10A rereplic 2%, HT1080-NT tox 5%, SW480 rerep 17%, KB-V1 cytotox inactive, KB-3-1 tox inactive and HT1080 IDH1KD tx 0%.
Screening Cc1ccccc1NC(=O)OCc1cccnc1Sc1ccc(Cl)cc1 returned MCF10A rereplic 0%, HT1080-NT tox -1%, SW480 rerep -7%, KB-V1 cytotox inactive, KB-3-1 tox inactive and HT1080 IDH1KD tx -17%.
Screening Cc1ccc(NC(=O)C(Nc2ccccc2)c2ccccc2)cc1 (centres undefined) returned MCF10A rereplic 0%, HT1080-NT tox 25%, SW480 rerep -9%, KB-V1 cytotox inactive, KB-3-1 tox inactive and HT1080 IDH1KD tx 15%.
`Cc1cc(Cl)c(S(=O)(=O)NC2CCCC2)cc1OCC(=O)NC1CCCCC1` gave MCF10A rereplic 17%, HT1080-NT tox -1%, SW480 rerep 14%, KB-V1 cytotox inactive, KB-3-1 tox inconclusive and HT1080 IDH1KD tx 20µM*.
`CN(CC(=O)O)S(=O)(=O)c1ccc2c(c1)n(C)c(=O)c(=O)n2C` gave MCF10A rereplic -4%, HT1080-NT tox 18%, SW480 rerep 7%, KB-V1 cytotox inactive, KB-3-1 tox inactive and HT1080 IDH1KD tx 16%.
For CCS(=O)(=O)NCCc1cc2ccc(C)cc2[nH]c1=O the results were MCF10A rereplic -3%, HT1080-NT tox -10%, SW480 rerep 9%, KB-V1 cytotox 21µM*, KB-3-1 tox inactive and HT1080 IDH1KD tx 2%.
For O=C(Nc1ccc(Oc2ccc(NC(=O)Nc3ccccc3Cl)cc2)cc1)Nc1ccccc1Cl the results were MCF10A rereplic inconclusive, HT1080-NT tox -1%, SW480 rerep 12µM*, KB-V1 cytotox inactive, KB-3-1 tox inconclusive and HT1080 IDH1KD tx -17%.
O=C1CN(C(=O)CN2CCN(S(=O)(=O)c3ccccc3)CC2)c2ccccc2N1 was read as HT1080-NT tox 8%, KB-V1 cytotox inactive, KB-3-1 tox inactive and HT1080 IDH1KD tx 11%.
For O=C1CC(c2ccccc2)Cc2[nH]c(=O)c(C(=O)Nc3ccc(OC(F)(F)F)cc3)cc21 (centres undefined) the results were KB-V1 cytotox inactive and KB-3-1 tox inactive.
COc1ccccc1-c1cn[nH]c1-c1ccc(OCc2ccccc2)cc1O was read as MCF10A rereplic 23µM*, HT1080-NT tox -18%, SW480 rerep inconclusive, KB-V1 cytotox inactive, KB-3-1 tox inconclusive and HT1080 IDH1KD tx inconclusive.
Screening Cc1cc2c(cc1C)-n1nnnc1C(N1CCCNCC1)C(=O)N2 (centres undefined) returned HT1080-NT tox 8%, KB-V1 cytotox inactive, KB-3-1 tox inactive and HT1080 IDH1KD tx -4%.
Cc1ccc(NC(=O)C(Cc2ccccc2)NC(=O)OCc2ccccc2)cc1C (centres undefined) was read as MCF10A rereplic 0%, HT1080-NT tox -12%, SW480 rerep 26%, KB-V1 cytotox 5.8µM*, KB-3-1 tox inactive and HT1080 IDH1KD tx -5%.
